Screening data (PubChem BioAssay)
HIV Env fusion: inhibitors of HIV Env-mediated cell fusion; inhibition, % at 12.3 µM; 360,000 compounds, 1.1% hits; HeLa-JRFL Env/CEM21 cell fusion, luciferase;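 active = mean replicate inhibition score of at least 50 and every replicate individually at or above 50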;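 also: 0% = plate neutral controls and 100% = maraviroc near 300 nM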
CFTR F508del cor: correctors of CFTR F508del function in bronchial epithelial cells. activity (quench increase), % at 7.58 µM. AID 720511. 350,000 compounds, 0.36% hits. CFBE cells, YFP halide quenching; stimulated with forskolin plus potentiator P3; % fluorescence drop versus neutral controls;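 active = mean added fluorescence quench of at least 8% versus neutral control, with both replicates also reaching 8%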;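 also: cells transiently co-express mutant CFTR-F508del with the halide-sensitive YFP; corrector assay measuring rescue of mutant channel to the surface after 24 h compound exposure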
PAX8 inh HTS: PAX8 transcriptional activity inhibition; RMG-I TPO-luciferase reporter, SteadyGlo, 24 h; inhibition, % at 12.6 µM; 360,000 compounds, 1.2% hits;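 active = mean replicate inhibition at least 60% with every replicate also reaching 60%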;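 also: luciferase light reporting Pax8 driven TPO promoter activity; plate controls were median of neutral control wells for no effect and mitoxantrone controls for full effect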
GSIS activator: GLuc luminescence reporter in INS-1E cells, primary screen for activators of glucose-dependent secretion of insulin; INS-1E GLuc reporter insulin secretion, 2-3 h; activation, % at 16.6 µM; 370,000 compounds, 0.61% hits;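 active = lowest replicate activation of at least 40%, so every replicate reaches that level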;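 also: 0% = median of neutral control wells and 100% = median of IBMX positive control wells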
EWS-Fli inh: blocks EWS/Fli oncoprotein-driven transcription; A673 NR0B1-luciferase reporter, viability-normalised; inhibition, % at 12.6 µM; 350,000 compounds, 0.67% hits;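 active = mean inhibition of at least 50% after viability correction, with every replicate also passing that limit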;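 also: firefly luciferase signal divided by Alamar Blue viability fluorescence both relative to DMSO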
PGC1a acetyl inh: modulators of PGC1a acetylation; U2OS PGC1a acetylation, AlphaScreen anti-acetyl-lysine; with virally co-expressed GCN5 acetyltransferase; inhibition, % at 15.6 µM; 350,000 compounds, 0.17% hits;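 active = every replicate shows inhibition of at least 40%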;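 also: 0% = neutral control wells and 100% = positive control wells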
* marks the source's active call; other numbers are inactive results; / = no result given; [ ] = remark or other dose. The list is not random: actives were taken first. Their share in the collection is about 2.7%.

SMILES	HIV Env fusion	CFTR F508del cor	PAX8 inh HTS	GSIS activator	EWS-Fli inh	PGC1a acetyl inh
CCCNC(=O)N(C)C[C@@H]1Oc2ncc(Br)cc2C(=O)N([C@H](C)CO)C[C@H]1C	/	0	12	28	-5	7
C=CCN1C(=O)[C@@]2(O[C@@H](CCn3cc(CCO)nn3)[C@H]([Si](C)(C)c3ccc(OC)cc3)[C@H]2C)c2cc(N3CCOC3=O)ccc21	-25[16.7 µM]	3	7	/	6	/
O=C(NCc1ccco1)C1CCCN(S(=O)(=O)c2ccc(Br)cc2)C1 (configuration not stated)	-10	3	131*	-6	5	-6
CCOc1cc(/C=C/c2cccc[n+]2C)ccc1OCC(=O)Nc1ccc(C)cc1	2	-1	74*	1	-4	/
C[C@H]1CN([C@@H](C)CO)C(=O)c2cccc(NC(=O)C3CCCCC3)c2O[C@H]1CN(C)C	-6[16.7 µM]	1	-11	17	-5	8
CCN1C[C@@H]2[C@@H]3C(=O)N(Cc4ccccc4)C(=O)[C@@H]3[C@](CC)(C1=O)N2C(=O)c1ccc(C(C)(C)C)cc1	68*	0	5	-17	2	1
O=C(CCS(=O)(=O)c1ccccc1)Nc1nc(-c2ccccn2)cs1	14	3	73*	/	13	/
OCCN1CCN(CC(O)COc2ccc(Cl)cc2)CC1 (configuration not stated)	/	/	/	/	/	5
Cc1noc(C)c1NC(=O)N(C)C[C@H]1Oc2ccc(NC(=O)Nc3ccc(C(F)(F)F)cc3)cc2C(=O)N([C@@H](C)CO)C[C@@H]1C	-11[16.7 µM]	-1	2	4	1	-5
CC(C)C[C@@]12C(=O)N(c3cccc(Cl)c3)C(=O)N1[C@H](c1ccc(Br)cc1)[C@@H]1C(=O)N(C(C)(C)C)C(=O)[C@@H]12	91*	-2	-5	-10	-12	-20
Clc1ccc(CN2CCN(c3ncnc4scc(-c5cccs5)c34)CC2)cc1	66*	/	22	/	/	2
CCc1ccc(OCC(=O)NC(NC(=S)Nc2ccccc2OC)C(Cl)(Cl)Cl)cc1 (configuration not stated)	-5	/	43	-6	6	/
CC(C)NC(=O)Nc1cccc2c1O[C@H](CN(C)S(=O)(=O)c1ccccc1)[C@H](C)CN([C@H](C)CO)C2=O	/	4	1	17	-9	-3
C[C@H](CO)N1C[C@H](C)[C@H](CN(C)S(C)(=O)=O)Oc2ncc(/C=C/c3ccccc3)cc2C1=O	-6[16.7 µM]	2	/	6	-5	1
Oc1cc2c(cc1O)C(c1ccccc1)CNCC2 (configuration not stated)	-6	9.5*	7	4	6	9
O=C(NC1CCCCCCC1)c1cc(F)c(F)cc1Cl	-6	-3	-117	3	-93	/
Cc1noc(C)c1NC(=O)Nc1ccc2c(c1)C(=O)N([C@@H](C)CO)C[C@@H](C)[C@H](CN(C)Cc1ccc(Oc3ccccc3)cc1)O2	/	-1	/	1	5	2
C[C@H]1CCC/C=C/[C@@H]2C[C@H](O)C[C@H]2[C@H](O)[C@H](S(=O)c2ccc(O)cc2)CC(=O)O1 (some centres not stated)	48	-31	111*	/	66*	66*
Cn1cc(C2=C(c3ccc(Cl)cc3Cl)C(=O)NC2=O)c2ccccc21	13	0	92*	6	-79	-24
Cc1ccnc(NC(=O)Nc2ccc(Br)cc2Cl)c1	-253	/	-200	133*	/	/
C[C@@H]1CCCCO[C@@H](CN(C)S(=O)(=O)c2ccc(Cl)cc2)[C@H](C)CN([C@@H](C)CO)C(=O)c2cc(NS(=O)(=O)c3ccc(Cl)cc3)ccc2O1	-42[16.7 µM]	-3	78*	-4	2	-11
COc1ccc2[nH]c(=O)c(CN(Cc3ccco3)Cc3nnnn3Cc3ccccc3)cc2c1	/	/	/	/	/	3
